# Compounds with a hit are over-represented: about 32% of the library has one in this group of screens.
# CYP2C9 inhib: blockers of cytochrome P450 2C9 activity – biochemical, luminescence, ADME assay, primary screen; P11712; CYP2C9 Supersomes, luciferin-H conversion; inhibition, % at 5 µM; 96,000 compounds, 20% hits;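 active means blocking of liver enzyme CYP2C9 beyond about 50% at 5 µM, limit read from the data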
# Target sequence (P11712 whole entry, looked up): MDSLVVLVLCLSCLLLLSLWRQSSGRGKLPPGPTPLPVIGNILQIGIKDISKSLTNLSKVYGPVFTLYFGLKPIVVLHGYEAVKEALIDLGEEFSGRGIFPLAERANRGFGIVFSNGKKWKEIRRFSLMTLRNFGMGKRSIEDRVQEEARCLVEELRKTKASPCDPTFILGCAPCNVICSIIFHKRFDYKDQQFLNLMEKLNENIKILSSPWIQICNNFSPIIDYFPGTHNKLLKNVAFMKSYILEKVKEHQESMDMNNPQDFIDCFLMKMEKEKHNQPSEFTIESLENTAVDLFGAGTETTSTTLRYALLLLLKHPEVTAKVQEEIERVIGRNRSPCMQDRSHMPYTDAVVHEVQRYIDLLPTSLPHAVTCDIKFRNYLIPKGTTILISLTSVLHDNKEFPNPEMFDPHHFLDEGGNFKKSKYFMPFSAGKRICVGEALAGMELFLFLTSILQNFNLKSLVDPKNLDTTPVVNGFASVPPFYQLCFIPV
# PostGolgi yeast: phenotypic screen on post-Golgi transport, primary screen | inhibition, % at 10 µM | post-Golgi transport phenotypic cell assay | 98,000 compounds, 0.9% hits;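 further: yeast cells grown in 1536-well plates; yeast grown about 18 h at 30C before absorbance read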
# CYP2C9 activ: human CYP2C9 activators, primary screen, biochemical, luminescence | 96,000 compounds, 1.4% hits | recombinant CYP2C9, luciferin-H conversion; stronger effect = higher value; factor 1 = untreated enzyme, 0 = blocked | activation factor at 5 µM | AID 1024, 2008;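 active means activation factor of 2 or more for CYP2C9 at a 5 µM dose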;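 further: 0 = sulfaphenazole-blocked wells and 1 = vehicle-only wells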
# CYP2C19 inhib: blockers of cytochrome P450 2C19 activity – biochemical, luminescence, ADME assay, primary screen | 96,000 compounds, 21% hits | AID 778, 2007 | CYP2C19 Supersomes, luciferin-H EGE luminescence, 30 min | P33261 | inhibition, % at 5 µM;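 active means CYP2C19 inhibition above a set limit at 5 µM in the primary screen, cut at about 50% in these data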;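 further: plate controls were negative control wells for no effect and 2.5 mM tranylcypromine positive control for full effect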
# CYP2C19 activ: human CYP2C19 activators, primary screen, biochemical, luminescence. 96,000 tested, under 10 active. activation factor at 5 µM. recombinant CYP2C19, luciferin-H EGE luminescence; stronger effect = higher value; 0 = fully inhibited enzyme, 1 = untreated enzyme;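 active means activation factor of at least 2 at 5 µM in the primary screen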;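 further: 0 = wells with 2.5 mM tranylcypromine and 1 = vehicle-only wells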
# PostGolgi ctrl: growth inhibition of yeast control strain, primary screen, counter-screen for post-Golgi transport modulator project. inhibition, % at 10 µM. AID 738, 2007. efflux-deficient yeast background strain, growth absorbance A615, 16 h. 98,000 compounds, 5% hits
# Numbers without * were called inactive; nt = no result given. Unless noted, no stated cut-off is given here; in the data, active means inhibition above about 30%; inactive means the rest.
SMILES,CYP2C9 inhib,PostGolgi yeast,CYP2C9 activ,CYP2C19 inhib,CYP2C19 activ,PostGolgi ctrl
Cc1c(C(=O)OCC(=O)N2CC(=O)Nc3ccccc32)oc2ccc(Br)cc12,-29,4,1.3,-26,1.3,2
CCN(CC(=O)NC(c1ccccc1)c1ccccc1)Cc1nc2ccccc2c(=O)[nH]1,49,-8,0.5,65*,0.4,6
O=C(CSc1nnc(CNC(=O)c2ccco2)o1)NC1CCCC1,-17,2,1.2,-19,1.2,-4
CCOC(=O)C1=C(C)NC(=O)NC1C (stereo not drawn),-5,-9,1.1,-5,1.1,15
O=C(CSc1nnc2ccccn12)c1ccc2c(c1)OCCO2,6,4,0.9,82*,0.2,1
CCC(=O)Nc1ccc2nc(C)n(CC(=O)Nc3ccccc3)c(=O)c2c1,58*,-27,0.4,28,0.7,-8
CCOC(=O)c1ccc2c(c1)nc(SC/C(O)=C(\C#N)c1nc3ccccc3[nH]1)n2CC,14,1,0.9,17,0.8,-18
O=C(NC1(C(=O)NC2CCCCC2)CCCCC1)c1ccccn1,-25,-7,1.2,0,1,32*
Cc1noc(C)c1C(=O)N1CCC(Cc2ccccc2)CC1,73*,4,0.3,99*,0,4
C=CCN1C(=Nc2cccnc2)SCC1(O)c1ccc(C)cc1 (stereo not drawn),78*,6,0.2,95*,0,43*
CC1=NCC(C)c2c1[nH]c1ccccc21 (stereo not drawn),-5,10,1.1,12,0.9,4
CS(=O)(=O)Cc1nc2ccccc2oc1=O,45,7,0.6,64*,0.4,12
Cc1cccc(Oc2ccc(C(=O)NC3CCSC3=O)cn2)c1C (stereo not drawn),13,0,0.9,-9,1.1,-1
Cc1noc(C)c1C(=O)N1CCN(C(=O)c2sc3cc(Cl)ccc3c2Cl)CC1,43,-5,0.6,35,0.6,12
Cc1ccc(OCc2nnc(SCc3ccc(C#N)cc3)n2-c2ccc(C)cc2)cc1,36,-2,0.6,31,0.7,39*
Cc1nc2cc(C(F)(F)F)ccc2n1C1CCN(C(=O)N2CCOCC2)CC1,27,8,0.7,9,0.9,2
O=C(Cn1cc(C(=O)C2CC2)c2ccccc21)NC1CCCC1,43,-4,0.6,-2,1,-2
Cc1ccccc1NS(=O)(=O)c1ccc(OCC(=O)N2CCCCC2)cc1,2,0,1,22,0.8,-4
CC(C)COC(=O)C1C2C=CC3(CN(C4CCCC4)C(=O)C13)O2 (stereo not drawn),4,-2,1,-4,1,6
CCOC(=O)CNc1c(-c2ccc(Cl)cc2)nc2cnccn12,74*,5,0.3,89*,0.1,4
COc1ccc(/C(O)=C2/C(=O)C(=O)N(Cc3cccnc3)C2c2ccco2)cc1OC (stereo not drawn),37,2,0.6,26,0.7,-3
CC(C)COc1ccc(C(=O)N/C(=C\c2cccc([N+](=O)[O-])c2)C(=O)OC(C)C)cc1,3,-4,1,-8,1.1,-2
Cc1ccc(OC(=O)CCc2c(C)nc3ncnn3c2C)cc1,10,-1,0.9,56*,0.4,-1
CC(=C1C(=O)c2ccccc2C1=O)N1CCc2ccccc2C1,63*,-7,0.4,81*,0.2,3
O=C(O)CCSCCC(=O)O,-28,33*,1.3,-19,1.2,7
SMILES,CYP2C9 inhib,PostGolgi yeast,CYP2C9 activ,CYP2C19 inhib,CYP2C19 activ,PostGolgi ctrl
COc1ccc(Br)cc1C(=O)Nc1ccc(O)cc1,-205,3,3.1*,46,0.5,8
COc1cc(SC)ccc1C(=O)NCc1ccc(C)cc1,-17,44*,1.2,91*,0.1,24
COc1ccc(OC)c(S(=O)(=O)N2CCC(C(=O)Nc3cccc(C)c3)CC2)c1,-32,15,1.3,88*,0.1,3
CCOC(=O)C1CCN(C(C)=C2C(=O)c3ccccc3C2=O)CC1,14,16,0.9,5,1,2
COC(=O)c1sc2ccccc2c1-n1cccc1C(=O)C(=O)Nc1ccc(F)cc1,100*,9,0,33,0.7,10
Cc1ccc(C(=O)O/N=C2\CCCc3ccccc32)cc1,-42,-2,1.4,17,0.8,38*
CCCCN1CC(C(=O)NCc2ccc(C)cc2)CC1=O (stereo not drawn),-21,0,1.2,2,1,-2
N#Cc1nc(-c2ccccc2F)oc1NCc1cccc2c1OCO2,86*,-3,0.1,11,0.9,34*
C=CCc1cccc(CNc2c(C)n(C)n(-c3ccccc3)c2=O)c1O,12,-1,0.9,56*,0.4,8
CC1(C)CC(=O)C2=C(C1)OC(N)=C(C#N)C2C1C=CCCC1 (stereo not drawn),60*,0,0.4,30,0.7,5
COc1cccc(CNc2ccc(S(N)(=O)=O)cc2)c1OC,-9,11,1.1,-1,1,-6
CCOC(=O)c1oc2ccccc2c1NC(=O)c1ccc(S(=O)(=O)N(C)C)cc1,48,-5,0.5,13,0.9,1
Cc1oc(-c2cccc(Cl)c2)nc1CN1CCCC(C(=O)NCc2ccco2)C1 (stereo not drawn),18,1,0.8,15,0.9,10
COc1cccc(-c2nnc(SCc3nc4ccccc4s3)n2C)c1,29,-2,0.7,81*,0.2,5
CC(CCc1ccccc1)NC(=O)c1ccc(Cl)nc1 (stereo not drawn),20,1,0.8,26,0.7,4
O=C(NCCNS(=O)(=O)c1ccccc1)c1cc(OCC(F)(F)F)ccc1OCC(F)(F)F,6,-3,0.9,25,0.8,9
CC1(C)CC(=O)c2cn3c(nc2C1)nc1ccccc13,-7,2,1.1,5,1,-4
CCOC(=O)c1[nH]c(C)c(/C(O)=C2\C(=O)C(=O)N(CCN3CCOCC3)C2c2cccs2)c1C (stereo not drawn),-2,-3,1,29,0.7,-4
COc1cccc(OCCOc2c(OC)cccc2OC)c1,-82,-4,1.8,95*,0,7
CCn1c(SCC(=O)Nc2ccc3c(c2)oc2ccccc23)nnc1-c1ccc(N)cc1,78*,42*,0.2,31,0.7,18
O=C(CNC1CCCCCC1)Nc1ccccc1N1CCCCC1,24,2,0.8,57*,0.4,11
CCOc1cc(C#N)c(NC(=O)c2cccnc2Cl)cc1OCC,65*,-3,0.3,-7,1.1,6
C=CCn1c(SCC(=O)NC(=O)NCCC)nnc1C1CCCCC1,66*,0,0.3,58*,0.4,2
Cc1cc(Nc2ccccc2)nn1C(=O)c1ccc(Cl)cc1,55*,0,0.5,-10,1.1,13

# Bioassay records from PubChem BioAssay.
